Screening results from PubChem BioAssay.
Tau fluor cs – counter-screen for tau fibril formation inhibitors. tau K18 P301L Alexa594 fluorescence, heparin fibrillization. Potency, µM (top dose mostly 57.7 µM), for inactives: top-dose activity change, negative = decrease. hit rate 0.93% among 280,000. AID 1463; also: nearly all actives have a fitted effect of over 55% in size
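Human tau K18 P301L (15 uM unlabeled, 0.24 uM Alexa 594-labeled) in 100 mM sodium acetate pH 7 with 20 uM heparin, 6 hr at 37 C. ThT 30 uM added, 1 hr ambient; Alexa 594 FP and total fluorescence read at 555/632 nm.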
Tau FP inhib – tau fibrillization inhibition (FP); P10636; K18 P301L tau heparin fibrillization, Alexa594 FP, 6 h; Potency, µM (highest dose often 57.7 µM), inactives show at the top dose activity, negative = inhibition, most hits filed as inhibitors; hit rate 0.39% among 280,000; AID 1468; also: nearly all actives have a fitted effect of over 55% in size
Target sequence (P10636 561-689 P618L limits assumed): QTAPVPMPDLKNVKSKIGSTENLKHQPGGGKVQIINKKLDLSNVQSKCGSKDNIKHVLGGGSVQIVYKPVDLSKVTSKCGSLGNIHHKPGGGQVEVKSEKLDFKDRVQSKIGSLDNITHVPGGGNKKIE
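Human K18 P301L fragment (15 uM unlabeled plus 0.24 uM Alexa 594-labeled) in 100 mM sodium acetate pH 7 with compound, aggregation induced by 20 uM heparin for 6 hr at 37 C. ThT (30 uM) added for 1 hr, then Alexa 594 FP read.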
HPGD inh – inhibitors of human 15-hydroxyprostaglandin dehydrogenase (HPGD) | P15428 | purified HPGD, NADH fluorescence kinetic, PGE2 substrate | Potency, µM, without a hit: top-dose activity change, negative = inhibition, usual class: inhibitors | hit rate 4.3% among 150,000 | AID 894; active = well fitted inhibition curve with a large enough effect, not every such curve was filed as active; inconclusive = small, poorly fitted or top-dose-only effect, or another doubt; inactive = no such curve, though single readings can be large or run the other way
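NADH formation kinetics: reaction with 30 uM PGE2 and 1 mM NAD+ (final), 20 nM enzyme, Tris-HCl pH 8 with Tween 20, after 15 min compound preincubation at room temperature. Fluorescence change, last versus first of five reads.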
ALDH1A1 inh – inhibitors of human aldehyde dehydrogenase 1A1. P00352. Purified ALDH1A1, NADH fluorescence, propionaldehyde substrate. Potency, µM (highest dose often 75.3 µM), for the others: at the top dose activity, negative = inhibition, usual class: inhibitors. hit rate 7.3% among 220,000. AID 1030; active = well fitted inhibition curve with a large enough effect, not every such curve was filed as active; inconclusive = small, poorly fitted or top-dose-only effect, or another doubt; inactive = no such curve, though single readings can be large or run the other way;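 also: plate controls were no enzyme wells and a reference inhibitor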
Tau fibril ThT – blocks human tau fibril formation measured by thioflavin T; Potency, µM (highest dose often 57.4 µM), for the others: top-dose activity, negative = inhibition, usual class: inhibitors; AID 1460; P10636; hit rate 2.1% among 270,000; recombinant tau K18 P301L (four-repeat tau fragment), heparin-induced fibrillization, ThT fluorescence; also: nearly all actives have a fitted effect of over 55% in size
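Recombinant human tau K18 fragment […] carrying P301L, 15 uM unlabeled plus 0.24 uM Alexa 594-labeled, was fibrillized with 20 uM heparin in 100 mM sodium acetate pH 7 for 6 hr at 37 C; 30 uM ThT fluorescence read after 1 hr.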
NPSR antagonist – blocks cAMP signaling of the human neuropeptide S receptor. Potency, µM (top dose mostly 38.3 µM), for the others: at the top dose activity change, negative = inhibition, hits mostly inhibitors. hit rate 1% among 220,000. CHO-NPSR cells, cAMP TR-FRET, antagonist mode. Q6W5P4. AID 1461; also: nearly all actives have a fitted effect of over 50% in size
Target sequence (Q6W5P4 whole entry, looked up): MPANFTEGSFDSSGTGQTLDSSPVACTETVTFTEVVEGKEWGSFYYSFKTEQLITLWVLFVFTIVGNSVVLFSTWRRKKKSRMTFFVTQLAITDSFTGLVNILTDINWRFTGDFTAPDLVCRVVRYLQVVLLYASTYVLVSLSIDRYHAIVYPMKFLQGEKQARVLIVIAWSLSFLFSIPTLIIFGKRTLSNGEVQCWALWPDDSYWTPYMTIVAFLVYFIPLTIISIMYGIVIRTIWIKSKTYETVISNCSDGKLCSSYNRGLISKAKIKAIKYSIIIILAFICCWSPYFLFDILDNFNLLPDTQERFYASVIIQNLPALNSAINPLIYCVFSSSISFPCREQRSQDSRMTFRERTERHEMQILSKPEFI
Active calls of the source: *; ? = inconclusive; nt = not tested or not shown; [ ] = remark or other dose. This is a sample that favours compounds with a hit; in the whole collection about 9.5% have one here. Unless noted, calls follow the shape of the dose curve; as a rule, active = well fitted curve in the direction sought with a large enough effect; inconclusive = small, poorly fitted or top-dose-only effect, or another doubt; inactive = no such curve, though single readings can be large; an effect the other way counts as inactive or inconclusive. Unless noted, % is scaled to controls: 0 for no effect and ±100 for the full control effect; potency is read from the fitted curve at half-maximal effect.

SMILES	Tau fluor cs	Tau FP inhib	HPGD inh	ALDH1A1 inh	Tau fibril ThT	NPSR antagonist
C/C(=N\NC(=O)c1cc(-c2ccccn2)nc2ccccc12)c1cccc([N+](=O)[O-])c1	-19%	-11%	nt	-8%	1%	11%
CC(C)C(=O)Nc1cccc(C(=O)Nc2ccccc2C(=O)O)c1	-7%	-1%	-26%	-9%	-9%	-1%[46.1 µM]
COc1ccc(Cn2nnnc2C(C(C)C)N2CCN(c3ccccc3OC)CC2)cc1 (centres undefined)	-25%	3%	-8%	18µM*	?	-21%[46.1 µM]
S=c1[nH]c(-c2ccccc2)cn1/N=C/c1ccncc1	?	-9%	nt	nt	11µM*	58%
CC(C)Cn1c(SC(C)C(=O)Nc2ccc3c(c2)OCCO3)nc2ccccc2c1=O (centres undefined)	?	11%	-14%	16µM*	-8%	?
Cc1ccccc1C(=O)N1CCC(C(=O)Nc2ccc3c(c2)OCCO3)CC1	-8%	1%	-16%	28µM*	-14%	-10%[46.1 µM]
O=C(NC(=S)NNC(=O)c1ccccc1[N+](=O)[O-])c1ccccc1	-5%	-5%	32µM*	10µM*	?	-19%[46.1 µM]
Cc1ccc(Cl)cc1NC(=O)Nc1cccc(OCc2cc(=O)n3ccccc3n2)c1	-28%	?	nt	nt	-6%	nt
O=C(c1ccc(S(=O)(=O)N2CCCCC2)cc1)N1CCc2ccccc2C1	-1%	17%	nt	?	-7%	-23%
COc1ccc(/C=C2\NC(=S)N(CC3CCCO3)C2=O)c(OC)c1 (centres undefined)	-25%	7%	-15%	1.3µM*	-17%	-14%[46.1 µM]
CCn1c(C)nc2cc(C(=O)n3cc(C(=O)c4ccccc4O)cn3)ccc21	-20%	-12%	nt	4%	-11%	-8%[46.1 µM]
Cc1ccc(S(=O)(=O)NNC(=O)c2cnn(-c3ccccc3)c2-n2cccc2)cc1	0%	0%	-5%	0.18µM*	7%	?
COc1ccc(NC(=O)c2ccc(-c3ccccc3C(F)(F)F)o2)cc1	25µM*[quencher]	-12%	-9%	-11%	25µM*	-1%
Cc1nc2c3ccccc3nc(SCC(=O)N3CC(C)CC(C)C3)n2n1 (centres undefined)	-17%	-6%	?	7.1µM*	-16%	-12%[46.1 µM]
COc1ccc(NC2=CC(c3cccc(OC)c3)N(c3ccc(OC)cc3)C2=O)cc1 (centres undefined)	-27%	-11%	?	25µM*	?	-8%
O=c1c2oc3ccccc3c2n(Cc2ccc(Cl)cc2)c(=O)n1Cc1ccco1	-7%	-9%	nt	nt	0%	nt
COC(=O)C[C@H]1c2ccccc2C2=C(C[C@@H](C)[C@H]3C(=O)NC(=O)[C@@H]23)N1C(=O)OC	-4%[11.6 µM]	4%[11.6 µM]	-13%	-2%[13.5 µM]	-2%[11.5 µM]	nt
Cc1ccc2nc(-c3ccc(Cl)s3)c(Nc3ccc4c(c3)OCCO4)n2c1	?	10%	nt	nt	-15%	nt
Nc1nc(SCC(=O)Nc2cccc(Oc3ccccc3)c2)n[nH]1	-30%	-10%	-16%	?	7%	-3%
CC(C)NC(=O)c1onc(CSc2cccc3ccccc23)c1C(=O)O	-6%	-2%	22µM*	?	-4%	-6%[46.1 µM]
Cc1ccccc1-n1cc[nH]c1=S	-9%	-11%	nt	?	-3%	20%
Cc1cccc(-n2c(N)cc(=O)nc2SCC(=O)Nc2nnc(C)s2)c1	-12%	-3%	-8%	4%	-16%	-4%[46.1 µM]
Cc1ccc(-c2nn(CC(=O)NC3CCCC3)c3c2cnc2ccc(F)cc23)cc1C	1%	-3%	nt	nt	-17%	nt
CCOc1ccc(OCc2ccc(C(=O)OCc3ccccn3)o2)cc1	-7%	3%	25µM*	?	-8%	-10%[46.1 µM]
COc1ccc(CCN2C(=O)CC(Cc3ccc(C)cc3)C2=O)cc1OC (centres undefined)	-14%	0%	nt	-8%	-17%	10%
SMILES	Tau fluor cs	Tau FP inhib	HPGD inh	ALDH1A1 inh	Tau fibril ThT	NPSR antagonist
CCCCn1c(=O)c(-[n+]2ccccc2)c([O-])c2ccccc21	-4%	3%	-11%	14µM*	-7%	-17%[46.1 µM]
Cc1[nH]c2ccccc2c1/C=N/Nc1nc(Nc2ccccc2)nc(N2CCOCC2)n1	22µM*[quencher]	?	-18%	11%	?	?
CCOc1ccc(NC(=O)N(CCN(C)C)C(C)c2ccncc2)cc1 (centres undefined)	-5%	6%	-6%	-3%	-14%	9%[46.1 µM]
O=C1CC(N2CCOCC2)=NN1c1ccc([N+](=O)[O-])cc1	?	2%	nt	nt	7.1µM*	-41%
COc1ccc(-n2c(=O)c3ccccc3n(CC(=O)NC3CCCC3)c2=O)cc1	-1%	-2%	-10%	-7%	-3%	0%[46.1 µM]
CC(=O)c1ccc(NC2=C(N3CCOCC3)C(=O)c3ccccc3C2=O)cc1	?	-9%	-1%	?	?	-28%[46.1 µM]
Cc1ccc(Cc2nc3ccccc3nc2SCC(=O)N2CCCCC2C)cc1 (centres undefined)	-7%	3%	nt	nt	-9%	nt
Cc1ccccc1-c1noc(C(C)NC(=O)c2ccco2)n1 (centres undefined)	-7%	-8%	nt	nt	-2%	nt
O=c1ncn(-c2ccc(F)cc2)c2ncccc12	-2%	8%	-6%	2%	-6%	-9%[46.1 µM]
COc1ccc(CN2CCN(S(=O)(=O)c3ccc(NC(C)=O)cc3)CC2)cc1	-14%	-4%	nt	nt	0%	4%
O=C1c2ccccc2-c2c1cccc2C(=O)N1CCN(C(=O)c2ccco2)CC1	-6%	-3%	-10%	16µM*	-10%	-6%[46.1 µM]
C/C(=N\NC(=S)Nc1ccccc1C)c1ccc(O)cc1	?	1%	nt	20µM*	?	-23%
Cc1ccccc1Nc1cc(=O)oc2ccccc12	-6%	6%	-20%	14µM*	-7%	-8%[46.1 µM]
COc1ccc(S(=O)(=O)N(C(C)=O)c2ccc(OC(C)=O)c3ccccc23)cc1[N+](=O)[O-]	?	?	nt	7.1µM*	?	-18%[46.1 µM]
COc1cc(-c2noc(-c3ccc(NCc4cccnc4)c([N+](=O)[O-])c3)n2)cc(OC)c1OC	-16%	5%	nt	nt	-4%	nt
CCOC(=O)c1c(C)[nH]c(N=Nc2cccc(OC)c2)c1C	?	11%	nt	3%	5µM*	-41%
COc1ccc(CNC(=S)Nc2ccccc2-c2ccccc2)cc1	-22%	-2%	nt	22µM*	-13%	-33%
O=C(COC(=O)COc1ccccc1)NCc1ccccc1	7%	-1%	nt	3%	2%	11%
COc1ccc2cc3cc(C(=O)N4CCN(c5cccc(Cl)c5)CC4)sc3nc2c1	-6%	4%	nt	nt	-5%	nt
CS(=O)(=O)N(Cc1ccco1)CC(O)Cn1cc(C=O)c2ccccc21 (centres undefined)	-1%	1%	-25%	1.3µM*	-10%	-11%[46.1 µM]
CC(C)NC(=O)/C(C#N)=C/c1cccc(NC(=O)c2ccccc2Cl)c1	10%	2%	-23%	14µM*	-7%	-2%
Cc1ccccc1OCC(=O)Nc1nc2ccccc2[nH]1	-14%	-2%	nt	0%	-9%	-9%
CCc1ccccc1NC(=O)c1cc(S(=O)(=O)N2CCCc3ccccc32)ccc1F	-25%	-6%	nt	nt	-11%	nt
